One compound from PubChem BioAssay AID623888 (Vanderbilt Specialized Chemistry Center, 2012) can be followed below.

Molecules are shown by their SMILES.

This assay has as its target Metabotropic glutamate receptor 3 (Rattus norvegicus) (UniProt P31422). Briefly: PubChem AID 623888. Conditions: HEK/GIRK rat mGlu3, thallium flux fluorescence, Schild, at 3 µM; % glutamate max: glutamate max response with compound, stronger effect = lower value; glutamate EC50 fold shift: stronger effect = higher value.

Chain of Metabotropic glutamate receptor 3 (Rattus norvegicus) (P31422 whole entry, looked up): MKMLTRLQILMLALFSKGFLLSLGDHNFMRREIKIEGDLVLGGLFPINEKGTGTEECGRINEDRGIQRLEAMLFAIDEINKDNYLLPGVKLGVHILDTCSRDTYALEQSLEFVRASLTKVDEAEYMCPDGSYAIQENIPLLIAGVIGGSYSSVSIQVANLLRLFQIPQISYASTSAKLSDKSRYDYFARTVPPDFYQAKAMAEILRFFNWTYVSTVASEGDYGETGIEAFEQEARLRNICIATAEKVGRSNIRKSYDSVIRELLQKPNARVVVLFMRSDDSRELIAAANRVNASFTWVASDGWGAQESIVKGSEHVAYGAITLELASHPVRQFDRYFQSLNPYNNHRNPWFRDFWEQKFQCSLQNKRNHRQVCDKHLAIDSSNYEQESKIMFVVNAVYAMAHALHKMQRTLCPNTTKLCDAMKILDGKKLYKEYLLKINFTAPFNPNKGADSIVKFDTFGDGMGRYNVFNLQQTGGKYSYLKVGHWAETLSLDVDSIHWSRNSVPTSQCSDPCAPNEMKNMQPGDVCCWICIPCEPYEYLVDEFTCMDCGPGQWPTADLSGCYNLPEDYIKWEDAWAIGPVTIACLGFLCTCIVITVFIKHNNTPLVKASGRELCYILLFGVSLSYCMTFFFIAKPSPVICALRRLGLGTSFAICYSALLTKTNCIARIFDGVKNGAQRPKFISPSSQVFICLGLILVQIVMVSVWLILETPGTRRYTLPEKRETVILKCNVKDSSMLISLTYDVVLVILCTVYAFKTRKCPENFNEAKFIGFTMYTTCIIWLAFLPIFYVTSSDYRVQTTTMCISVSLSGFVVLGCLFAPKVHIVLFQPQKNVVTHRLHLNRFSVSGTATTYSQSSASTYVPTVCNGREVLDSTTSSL

In the case of `COc1ccc(C#Cc2ccc(C(=O)N3CCC[C@@H](CO)C3)cc2)cc1`, the % glutamate max was 88.9% and the glutamate EC50 fold shift turned out to be 1.48.
